# Assay results reported in publication PMC11062922 (Nature Chemical Biology, 2023).
# Read-outs that look alike come from different tables or passages of the source.
# Assays:
# Design in all cases: species or system human, MV4-11 + K-562 + COLO205 + SK-N-BE2 + OVCAR-8
# CDK7 = conditions: read-out: apparent Kd, n = 1
# EPHA5 = conditions: read-out: apparent Kd, compound concentrations: 100 nM and 1000 nM (sheet 'Samples'), n = 1
# EPHB4 = conditions: read-out: apparent Kd, compound concentrations: 100 nM and 1000 nM (sheet 'Samples'), n = 1
# ERCC2 = conditions: read-out: apparent Kd, n = 1
# FER = conditions: read-out: apparent Kd, compound concentrations: 100 nM and 1000 nM (sheet 'Samples'), n = 1
# GAK = conditions: read-out: apparent Kd, compound concentrations: 100 nM and 1000 nM (sheet 'Samples'), n = 1
# GSK3A = conditions: read-out: apparent Kd, n = 1
# PIK3C3 = conditions: read-out: apparent Kd; compound concentrations: 100 nM and 1000 nM (sheet 'Samples'), CATDS: 0.106578843558364; n = 1
# PIK3CB = conditions: read-out: apparent Kd, compound concentrations: 100 nM and 1000 nM (sheet 'Samples'), n = 1
# TNK1 = conditions: read-out: apparent Kd, compound concentrations: 100 nM and 1000 nM (sheet 'Samples'), n = 1
# TNK2 = conditions: read-out: apparent Kd, compound concentrations: 100 nM and 1000 nM (sheet 'Samples'), n = 1
# CDKL5 = conditions: read-out: apparent Kd; compound concentrations: 100 nM and 1000 nM (sheet 'Samples'), CATDS: 0.29608844643475601; n = 1
# ERBB3 = conditions: read-out: apparent Kd; compound concentrations: 100 nM and 1000 nM (sheet 'Samples'), CATDS: 0.345701208148325; n = 1
# MYLK3 = conditions: read-out: apparent Kd; compound concentrations: 100 nM and 1000 nM (sheet 'Samples'), CATDS: 0.366305815038865; n = 1
# GSK3B = conditions: read-out: apparent Kd; compound concentrations:100 nM and 1000 nM (sheet 'Samples'); n = 1
# PAK6 = conditions: read-out: apparent Kd; compound concentrations:100 nM and 1000 nM (sheet 'Samples'); n = 1
# PKN1 = conditions: read-out: apparent Kd; compound concentrations:100 nM and 1000 nM (sheet 'Samples'); n = 1
# PRKCA = conditions: read-out: apparent Kd; compound concentrations: 100 nM and 1000 nM (sheet 'Samples'), CATDS: 0.33942301458254898; n = 1
# PRKCB = conditions: read-out: apparent Kd; compound concentrations:100 nM and 1000 nM (sheet 'Samples'); n = 1
# PRKCD = conditions: read-out: apparent Kd; compound concentrations:100 nM and 1000 nM (sheet 'Samples'); n = 1
# PRKCQ = conditions: read-out: apparent Kd; compound concentrations:100 nM and 1000 nM (sheet 'Samples'); n = 1
# RPS6KA6 = conditions: read-out: apparent Kd, n = 1
# CDK9 = conditions: read-out: apparent Kd; compound concentrations:100 nM and 1000 nM (sheet 'Samples'); n = 1
# NEK3 = conditions: read-out: apparent Kd; compound concentrations:100 nM and 1000 nM (sheet 'Samples'); n = 1
# CIT = conditions: read-out: apparent Kd; compound concentrations: 100 nM and 1000 nM (sheet 'Samples'), CATDS: 0.16560503181349201; n = 1
# CSNK1A1 = conditions: read-out: apparent Kd; compound concentrations: 100 nM and 1000 nM (sheet 'Samples'), CATDS: 0.105298123149642; n = 1
# CSNK1D = conditions: read-out: apparent Kd; compound concentrations: 100 nM and 1000 nM (sheet 'Samples'), CATDS: 0.38029539442901; n = 1
# CSNK1E = conditions: read-out: apparent Kd; compound concentrations: 100 nM and 1000 nM (sheet 'Samples'), CATDS: 0.17601881181755799; n = 1
# MAPK14 = conditions: read-out: apparent Kd; compound concentrations: 100 nM and 1000 nM (sheet 'Samples'), CATDS: 0.12679025336255401; n = 1
# MAPKAPK2 = conditions: read-out: apparent Kd; compound concentrations: 100 nM and 1000 nM (sheet 'Samples'), CATDS: 0.125209165131694; n = 1
# PKN3 = conditions: read-out: apparent Kd; compound concentrations: 100 nM and 1000 nM (sheet 'Samples'), CATDS: 0.10775551436498899; n = 1
# EPHA4 = conditions: read-out: apparent Kd; compound concentrations: 100 nM and 1000 nM (sheet 'Samples'), CATDS: 4.9130602297819598E-2; n = 1
# EPHB2 = conditions: read-out: apparent Kd; compound concentrations: 100 nM and 1000 nM (sheet 'Samples'), CATDS: 5.6373238091853198E-2; n = 1
# PRKAA1 = conditions: read-out: apparent Kd; compound concentrations: 100 nM and 1000 nM (sheet 'Samples'), CATDS: 4.9195025679132399E-2; n = 1
# PRKAG2 = conditions: read-out: apparent Kd; compound concentrations: 100 nM and 1000 nM (sheet 'Samples'), CATDS: 5.0151658649726198E-2; n = 1
# PTK2B = conditions: read-out: apparent Kd; compound concentrations: 100 nM and 1000 nM (sheet 'Samples'), CATDS: 5.5106996532726202E-2; n = 1
# PTK2 = conditions: read-out: apparent Kd; compound concentrations: 100 nM and 1000 nM (sheet 'Samples'), CATDS: 5.55941477403585E-2; n = 1
# [1] = compound concentrations:100 nM and 1000 nM (sheet 'Samples')
smiles,measurement,setting,value
O=c1cc(N2CCOCC2)nc2n(Cc3cccc(Cl)c3Cl)ccn12 [GSK2286295A],potency estimated from few doses,"CDK7; compound concentrations: 100 nM and 1000 nM (sheet 'Samples'), CATDS: 8.4335056049156601E-2",923 nM
same,potency estimated from few doses,EPHA5; CATDS: 7.2696381065974702E-2,1360 nM
same,potency estimated from few doses,EPHB4; CATDS: 7.5541211933236804E-2,1220 nM
same,potency estimated from few doses,"ERCC2; compound concentrations: 100 nM and 1000 nM (sheet 'Samples'), CATDS: 9.6102785253179598E-2",687 nM
same,potency estimated from few doses,FER; CATDS: 7.77606230380051E-2,1130 nM
same,potency estimated from few doses,GAK; CATDS: 7.8204164782115004E-2,1110 nM
same,potency estimated from few doses,"GSK3A; compound concentrations: 100 nM and 1000 nM (sheet 'Samples'), CATDS: 7.5555777377750599E-2",1220 nM
same,potency estimated from few doses,PIK3C3,554 nM
same,potency estimated from few doses,PIK3CB; CATDS: 0.68027770173125801,21.8 nM
same,potency estimated from few doses,TNK1; CATDS: 9.2477692433592898E-2,747 nM
same,potency estimated from few doses,TNK2; CATDS: 8.9325991753534395E-2,807 nM
COc1cccc(-n2ncc3c(N/N=C/c4ccc(F)cc4)ncnc32)c1 [GW817396X],potency estimated from few doses,CDKL5,2110 nM
same,potency estimated from few doses,ERBB3,1520 nM
same,potency estimated from few doses,MYLK3,1360 nM
CN(C)C[C@H]1CCn2c(c(C3=C(c4cn(C)c5ccccc45)C(=O)NC3=O)c3ccccc32)C1 [RO0320432-000],potency estimated from few doses,CDK7; [1],1010 nM
same,potency estimated from few doses,ERCC2; [1],821 nM
same,potency estimated from few doses,GSK3A; [1],530 nM
same,potency estimated from few doses,GSK3B,299 nM
same,potency estimated from few doses,PAK6,1540 nM
same,potency estimated from few doses,PKN1,1400 nM
same,potency estimated from few doses,PRKCA,18.6 nM
same,potency estimated from few doses,PRKCB,66.4 nM
same,potency estimated from few doses,PRKCD,27.1 nM
same,potency estimated from few doses,PRKCQ,122 nM
same,potency estimated from few doses,RPS6KA6; [1],311 nM
Nc1n[nH]c2cnc(-c3ccccc3)cc12 [SB-642124-AAA],potency estimated from few doses,CDK9,1400 nM
same,potency estimated from few doses,NEK3,1820 nM
Cc1ccn2nc(-c3ccc(F)cc3)c(-c3ccncc3)c2c1.Cl [GW457859A],potency estimated from few doses,CIT,653 nM
same,potency estimated from few doses,CSNK1A1,2070 nM
same,potency estimated from few doses,CSNK1D,165 nM
same,potency estimated from few doses,CSNK1E,578 nM
same,potency estimated from few doses,MAPK14,1200 nM
same,potency estimated from few doses,MAPKAPK2,1240 nM
same,potency estimated from few doses,PKN3,1920 nM
COc1ccc(Nc2nccc(N3CCC(NC(=O)C(C)c4ccc(Cl)cc4)C3)n2)cc1 (stereo not drawn) [GSK1379735A],potency estimated from few doses,"CDK7; compound concentrations: 100 nM and 1000 nM (sheet 'Samples'), CATDS: 6.6688716966174802E-2",733 nM
same,potency estimated from few doses,EPHA4,1410 nM
same,potency estimated from few doses,EPHA5; CATDS: 4.6938657100171297E-2,1600 nM
same,potency estimated from few doses,EPHB2,1020 nM
same,potency estimated from few doses,EPHB4; CATDS: 6.1848145802902502E-2,846 nM
same,potency estimated from few doses,"ERCC2; compound concentrations: 100 nM and 1000 nM (sheet 'Samples'), CATDS: 7.18018036860264E-2",641 nM
same,potency estimated from few doses,FER; CATDS: 6.7369227307756602E-2,719 nM
same,potency estimated from few doses,GAK; CATDS: 6.1535147387706803E-2,854 nM
same,potency estimated from few doses,"GSK3A; compound concentrations: 100 nM and 1000 nM (sheet 'Samples'), CATDS: 4.87406111355713E-2",1440 nM
same,potency estimated from few doses,PIK3CB; CATDS: 5.9648096714639699E-2,910 nM
same,potency estimated from few doses,PRKAA1,1410 nM
same,potency estimated from few doses,PRKAG2,1340 nM
same,potency estimated from few doses,PTK2B,1080 nM
same,potency estimated from few doses,PTK2,1060 nM
same,potency estimated from few doses,"RPS6KA6; compound concentrations: 100 nM and 1000 nM (sheet 'Samples'), CATDS: 5.82257386615097E-2",956 nM
same,potency estimated from few doses,TNK1; CATDS: 9.1910216493779603E-2,430 nM
same,potency estimated from few doses,TNK2; CATDS: 8.5615413066405396E-2,479 nM
